“And” between values parts separate entries of the source, which are not always exact repeats. Equal entries are not always repeated. Results filed as inconclusive are left out. The source made the active and inactive calls. Calls follow the shape of the full dose curve. Numbered stars: 1 amine (or outer) side, 2 acyl side, 3 side chain; on linkers, the order of the positions; unused ones are H or OH. Square brackets hold non-standard residues; d marks the D form. Side chains are listed from the residue outwards. Peptide text beside a SMILES is read from it. * marks the point of attachment. Ethylenediamine = C(CN[*:2])N[*:1]; Hyp = O=C(O)[C@@H]1C[C@@H](O)CN1; Phg = N[C@H](C(=O)O)c1ccccc1; CO = O=C([*:1])[*:2]; Bn = c1ccc(C*)cc1
What was measured:
[1] = Primary qHTS for inhibitors of SARS-S pseudo-typed particle cell entry (AID 1479145); details: SARS-S pseudotyped particle cell entry, luciferase reporter; series mostly up to 57.1 µM; also: nearly all actives have a fitted effect of over 45% in size; as to activity change, negative = inhibition: % is scaled to controls: 0 for no effect and ±100 for the full control effect
[2] = Primary qHTS for Huh7 cytotoxicity: counterscreen for inhibitors of MERS-S pseudotyped particle cell entry (AID 1479147); details: cell viability read-out; series mostly up to 57.1 µM; as to activity change, negative = cytotoxicity: % is scaled to controls: 0 for no effect and ±100 for the full control effect
[3] = Primary qHTS for inhibitors of MERS-S pseudo-typed particle cell entry (AID 1479149); details: MERS-S pseudotyped particle entry, luciferase; series mostly up to 57.1 µM; also: nearly all actives have a fitted effect of over 60% in size
[4] = Primary qHTS for Vero E6 cytotoxicity: counterscreen for inhibitors of SARS-S pseudo-typed particle cell entry (AID 1479150); details: cell viability; series mostly up to 57.1 µM; as to activity change, negative = cytotoxicity: % is scaled to controls: 0 for no effect and ±100 for the full control effect
[5] = Cytotoxicity counterscreen for inhibitors of SARS-CoV-2 cell entry (AID 1645845); details: cell viability (SARS-CoV-2 entry assay cells); series mostly up to 57.1 µM; also: nearly all actives have a fitted effect of over 50% in size; as to activity change, negative = cytotoxicity: % is scaled to controls: 0 for no effect and ±100 for the full control effect
In short: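 Expi293F/hACE2 cells seeded overnight; cpd pin-transferred in DMSO, 1 h preincubation, + media, 48 h 37 C 5% CO2; ATPLite 1step luminescence; normalized to cells and no cells.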

[6] = Primary qHTS to identify inhibitors of SARS-CoV-2 cell entry (AID 1645846); details: SARS-CoV-2 pseudovirus cell entry assay, luminescence; activity change, negative = inhibition: at 57.1 µM (top of the series) unless noted; also: nearly all actives have a fitted effect of over 45% in size
In short: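 Using luciferase-reporting pseudoviruses carrying Wuhan-Hu-1 spike, the screen tracks entry into stably ACE2-expressing cells over 48 hr. Activity is expressed relative to spike particles versus particles lacking any fusion protein.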

CCCCCCCCCCCC(=O)OCN1C(=O)CCc2ccc(OCCCCN3CCN(c4cccc(Cl)c4Cl)CC3)cc21
-17.3% [at 19 µM]: activity change, negative = inhibition [6]
inactive: Potency [1] | Potency [2] | Potency [3] | Potency [4] | Potency [5]

OCCOCCOCCO
inactive: Potency [1] | Potency [2] | Potency [3] | Potency [4] | Potency [5] | Potency [6]

C=CC[N+]1([C@H]2C[C@H]3[C@@H]4CC[C@H]5C[C@H](O)[C@@H](N6CCOCC6)C[C@]5(C)[C@H]4CC[C@]3(C)[C@H]2OC(C)=O)CCCC1
-19.7% and -28.9%: activity change, negative = inhibition [6]
inactive: Potency [1] | Potency [2] | Potency [3] | Potency [4] | Potency [5]

N[C@H](Cc1ccccc1)C(=O)O
inactive: Potency [1] | Potency [2] | Potency [3] | Potency [4] | Potency [5]
-27.4% [at 27.1 µM]: activity change, negative = inhibition [6]

Cc1cc2nc3c(=O)[nH]c(=O)nc-3n(C[C@@H](O)[C@@H](O)[C@@H](O)COP(=O)(O)O)c2cc1C
inactive: activity change, negative = inhibition [1] -30.5% [at 11.4 µM] | outcome [2] inactive [at 11.4 µM] | outcome [3] inactive [at 11.4 µM] | activity change, negative = cytotoxicity [4] 1.24% [at 11.4 µM] | activity change, negative = cytotoxicity [5] 3.55% [at 11.3 µM]
-22.9% [at 11.3 µM]: activity change, negative = inhibition [6]

CO[C@H]1/C=C\O[C@@]2(C)Oc3c(C)c(O)c4c(O)c(c(/C=N/N5CCN(C6CCCC6)CC5)c(O)c4c3C2=O)NC(=O)/C(C)=C\C=C/[C@H](C)[C@H](O)[C@@H](C)[C@@H](O)[C@@H](C)[C@H](OC(C)=O)[C@@H]1C
inactive: Potency [1] | Potency [2] | Potency [3] | Potency [4] | Potency [5] | Potency [6]

Cc1nc(NS(=O)(=O)c2ccc(N)cc2)nc(C)c1Br
-21.5%: activity change, negative = inhibition [6]
inactive: Potency [1] | Potency [2] | Potency [3] | Potency [4] | Potency [5]

C=C[C@@H]1C[C@]1(NC(=O)[C@@H]1C[C@@H]2CN1C(=O)[C@H](C(C)(C)C)NC(=O)O[C@@H]1C[C@H]1CCCCCc1nc3ccc(OC)cc3nc1O2)C(=O)NS(=O)(=O)C1CC1
inactive: Potency [1] | Potency [2] | Potency [3] | Potency [4] | Potency [5]

O=P(O)(O)CP(=O)(O)O
-15.6%: activity change, negative = inhibition [6]
inactive: Potency [1] | Potency [2] | Potency [3] | Potency [4] | Potency [5]

NC(N)=NCCC[C@@H](N)C(=O)N[C@@H](CCCN=C(N)N)C(=O)N1CCC[C@H]1C(=O)N1C[C@H](O)C[C@H]1C(=O)NCC(=O)N[C@@H](Cc1cccs1)C(=O)N[C@@H](CO)C(=O)N1Cc2ccccc2C[C@@H]1C(=O)N1[C@H](C(=O)N[C@@H](CCCN=C(N)N)C(=O)O)C[C@@H]2CCCC[C@@H]21
inactive: Potency [1] | Potency [2] | Potency [3] | Potency [4] | Potency [5] | Potency [6]

COc1ccc(C(=O)N2CCN(c3ccc4c(c3)CCC(=O)N4)CC2)cc1OC
3.69% and -19.3%: activity change, negative = inhibition [6]
inactive: Potency [1] | Potency [2] | Potency [3] | Potency [4] | Potency [5]

O=C1O[C@H]2[C@H](OC(O)[C@@H]2O)[C@@H]1O (some centres undefined)
inactive: Potency [1] | Potency [2] | Potency [3] | Potency [4] | Potency [5] | Potency [6]

CNC(=O)OCc1cccc(COC(=O)NC)n1
inactive: Potency [1] | Potency [2] | Potency [3] | Potency [4] | Potency [5] | Potency [6]

CC(C)[C@H](N)C(=O)O
-17.8%: activity change, negative = inhibition [6]
inactive: Potency [1] | Potency [2] | Potency [3] | Potency [4] | Potency [5]

CSCCNc1nc(SCCC(F)(F)F)nc2c1ncn2[C@@H]1O[C@H](COP(=O)(O)OP(=O)(O)C(Cl)(Cl)P(=O)(O)O)[C@@H](O)[C@H]1O
inactive: Potency [1] | Potency [2] | Potency [3] | Potency [4] | Potency [5]
-28.8%: activity change, negative = inhibition [6]

[2H]C([2H])([2H])C(O)(CCO[C@@H](C)[C@H]1CC[C@H]2/C(=C/C=C3\C[C@@H](O)C[C@H](O)C3=C)CCC[C@]12C)C([2H])([2H])[2H]
-6.57%: activity change, negative = inhibition [6]
inactive: Potency [1] | Potency [2] | Potency [3] | Potency [4] | Potency [5]

OCC(O)COc1ccc(Cl)cc1 (centres undefined)
inactive: Potency [1] | Potency [2] | Potency [3] | Potency [4] | Potency [5]
-23.5% [at 171 µM]: activity change, negative = inhibition [6]

COc1ccc(C[C@H](C)NC[C@@H](O)c2ccc(O)c(NC=O)c2)cc1
inactive: Potency [1] | Potency [2] | Potency [3] | Potency [4] | Potency [5]
-27.6%: activity change, negative = inhibition [6]

CC1CC2C3CCC4=CC(=O)C=CC4(C)C3(F)C(O)CC2(C)C1(O)C(=O)COC(=O)c1cccc(S(=O)(=O)O)c1 (centres undefined)
inactive: Potency [1] | Potency [2] | Potency [3] | Potency [4] | Potency [5]
4.79%: activity change, negative = inhibition [6]

NCCCC[C@@H]1NC(=O)[C@@H](Cc2c[nH]c3ccccc23)NC(=O)[C@H](c2ccccc2)NC(=O)[C@@H]2C[C@@H](OC(=O)NCCN)CN2C(=O)[C@H](Cc2ccccc2)NC(=O)[C@H](Cc2ccc(OCc3ccccc3)cc2)NC1=O (cyclo([Hyp]([CO-Ethylenediamine])[Phg][dW]KY(Bn)F))
inactive: Potency [1] | Potency [2] | Potency [3] | Potency [4] | Potency [5]

O=C(O)c1ccc(NC(=O)[C@H](Cc2ccc(O)cc2)NC(=O)c2ccccc2)cc1
-10.6%: activity change, negative = inhibition [6]
inactive: Potency [1] | Potency [2] | Potency [3] | Potency [4] | Potency [5]

CC(=O)CCC1C(=O)N(c2ccccc2)N(c2ccccc2)C1=O
-21%: activity change, negative = inhibition [6]
inactive: Potency [1] | Potency [2] | Potency [3] | Potency [4] | Potency [5]

CC(C)C[C@H](NC(=O)[C@@H](COC(C)(C)C)NC(=O)[C@H](Cc1ccc(O)cc1)NC(=O)[C@H](CO)NC(=O)[C@H](Cc1c[nH]c2ccccc12)NC(=O)[C@H](Cc1cnc[nH]1)NC(=O)[C@@H]1CCC(=O)N1)C(=O)N[C@@H](CCCN=C(N)N)C(=O)N1CCC[C@H]1C(=O)NNC(N)=O
-11.8% [at 27.1 µM]: activity change, negative = inhibition [6]
inactive: Potency [1] | Potency [2] | Potency [3] | Potency [4] | Potency [5]

Cc1ncc(C[n+]2csc(CCOP(=O)(O)OP(=O)(O)O)c2C)c(N)n1
-1.65% [at 0.702 µM]: activity change, negative = inhibition [6]
inactive: outcome [1] inactive [at 0.573 µM] | outcome [2] inactive [at 0.573 µM] | outcome [3] inactive [at 0.573 µM] | activity change, negative = cytotoxicity [4] -14.9% [at 0.573 µM] | activity change, negative = cytotoxicity [5] 3.84% [at 0.702 µM]

O=C(O[C@H]1C[N+]2(CCCOc3ccccc3)CCC1CC2)C(O)(c1cccs1)c1cccs1
inactive: Potency [1] | Potency [2] | Potency [3] | Potency [4] | Potency [5]
-28.6%: activity change, negative = inhibition [6]

CC(=O)OC1CCC2(C)C(=CCC3C2CCC2(C)C(c4cccnc4)=CCC32)C1 (centres undefined)
-20%: activity change, negative = inhibition [6]
inactive: Potency [1] | Potency [2] | Potency [3] | Potency [4] | Potency [5]

CS(=O)(=O)OCC(O)C(O)COS(C)(=O)=O (centres undefined)
inactive: Potency [1] | Potency [2] | Potency [3] | Potency [4] | Potency [5]

CCCCCCCCCCCCCCCCCC(=O)OCC(C)O (centres undefined)
-21% [at 114 µM]: activity change, negative = inhibition [6]
inactive: Potency [1] | Potency [2] | Potency [3] | Potency [4] | Potency [5]

C=C1CC[C@H](O)C/C1=C\C=C1/CCC[C@]2(C)[C@@H]([C@H](C)CC[C@H](O)C(C)(C)O)CC[C@@H]12
-14.2%: activity change, negative = inhibition [6]
inactive: Potency [1] | Potency [2] | Potency [3] | Potency [4] | Potency [5]

O=C(O)c1cc(O)c2c(c1)[O][Bi][O]2
-27.2% [at 0.702 µM]: activity change, negative = inhibition [6]
inactive: activity change, negative = inhibition [1] -20% [at 0.573 µM] | activity change, negative = cytotoxicity [2] -1.24% [at 0.573 µM] | outcome [3] inactive [at 0.573 µM] | outcome [4] inactive [at 0.573 µM] | outcome [5] inactive [at 0.702 µM]

CC(O)C(CO)NC(=O)C1CSSCC(NC(=O)C(N)Cc2ccccc2)C(=O)NC(Cc2ccccc2)C(=O)NC(Cc2c[nH]c3ccccc23)C(=O)NC(CCCCN)C(=O)NC(C(C)O)C(=O)N1 (centres undefined)
-15.6% [at 27.1 µM]: activity change, negative = inhibition [6]
inactive: Potency [1] | Potency [2] | Potency [3] | Potency [4] | Potency [5]

NC(C(=O)NC1C(=O)N2C(C(=O)O)=C(CSc3cn[nH]n3)CSC12)c1ccc(O)cc1 (centres undefined)
inactive: Potency [1] | Potency [2] | Potency [3] | Potency [4] | Potency [5]
-22%: activity change, negative = inhibition [6]
